Data taken from PubChem BioAssay (NCATS).
Results filed as inconclusive are left out. Values without a mark were called inactive. The source made the active and inactive calls. Unless noted, the call rests on the fitted dose curve; in most records, active means well fitted curve in the direction sought with a large enough effect; inconclusive means small, poorly fitted or top-dose-only effect, or another doubt; inactive means no such curve, though single readings can be large; an effect the other way counts as inactive or inconclusive.

molecular target: Cellular tumor antigen p53 (Homo sapiens) (UniProt P04637); assay: Primary qHTS for small molecule compounds that upregulate eGFP-tagged delta133p53alpha (in C-terminal) cells. (AID 2060324); conditions: NCI-H358 delta133p53alpha-eGFP (C-terminal tag), GFP fluorescence imaging, 24 h; series mostly up to 57.5 µM; GFP increase (activation): at the top concentration;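 further: 0% = DMSO wells and 100% = 57.5 µM 5-azacytidine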
Sequence (P04637 whole entry, looked up): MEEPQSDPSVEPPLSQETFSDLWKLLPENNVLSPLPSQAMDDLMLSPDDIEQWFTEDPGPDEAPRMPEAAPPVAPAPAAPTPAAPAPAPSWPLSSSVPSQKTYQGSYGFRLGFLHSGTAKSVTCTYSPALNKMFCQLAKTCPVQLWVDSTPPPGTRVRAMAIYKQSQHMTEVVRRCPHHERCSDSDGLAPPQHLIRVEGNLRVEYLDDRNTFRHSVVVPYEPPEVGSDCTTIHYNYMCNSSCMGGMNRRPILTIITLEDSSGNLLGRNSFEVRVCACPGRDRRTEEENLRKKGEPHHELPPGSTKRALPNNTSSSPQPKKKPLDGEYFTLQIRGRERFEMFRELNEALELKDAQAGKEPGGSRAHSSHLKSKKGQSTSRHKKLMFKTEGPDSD
How it was run: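 C-terminal eGFP-tagged delta133p53alpha NCI-H358 line; dox-induced (100 ng/ml, 24 h) then plated without dox; compounds pinned in titration, 24 h 37 °C/5% CO2; PFA fix, Hoechst nuclei; GFP by LSC.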

**Q.** With C=CCN1CCc2c(cc(O)c(O)c2Cl)C(c2ccccc2)C1 (stereo not given) as the molecule, how does the “GFP increase (activation)” value read?
**A.** 0.181%

**Q.** Which “GFP increase (activation)” value does the source give for Oc1ccc(/C=C/c2ccc(/C=C/c3ccc(O)cc3)c(Br)c2)cc1 here?
**A.** -0.168%

**Q.** Which “GFP increase (activation)” value does the source give for NC1(C(=O)O)CCc2cc(C(=O)O)ccc21 (stereo not given) here?
**A.** -3.99%

**Q.** For C=CCN1CCc2cc(O)c(O)cc2C(c2ccccc2)C1 (stereo not given), which “GFP increase (activation)” value is on record?
**A.** -4.94%

**Q.** With COc1ccc(Br)cc1S(=O)(=O)NC(=O)/C=C/c1ccccc1Cc1ccc2ccccc2c1 as the molecule, how does the “GFP increase (activation)” value read?
**A.** -9.76%

**Q.** Which “GFP increase (activation)” value does the source give for Brc1c(Br)c(Br)c2n[nH]nc2c1Br here?
**A.** -1.33%

**Q.** With NC1(C(=O)O)CC1 as the molecule, how does the “GFP increase (activation)” value read?
**A.** -2.2%

**Q.** Which “GFP increase (activation)” value does the source give for N#C/C(=C\c1ccc(O)c(O)c1)C(=O)NCCc1ccccc1 here?
**A.** 16.9%

molecular target: Aldehyde dehydrogenase, mitochondrial (Homo sapiens) (UniProt P05091); assay: qHTS for Inhibitors of the Aldehyde Dehydrogenase Family (ALDH2) Validation screens (AID 2061302; active means well fitted inhibition curve with a large enough effect; title and protocol of this record describe different tests;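 further: plate controls were DMSO vehicle for no effect and maximal DPI positive control response for full effect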); conditions: ALDH inhibition qHTS; series mostly up to 42.6 µM; activity change, negative = inhibition: at the top concentration

**Q.** With Oc1ccc(C2CNCc3sccc32)cc1O (stereo not given) as the molecule, how does the “activity change, negative = inhibition” value read?
**A.** -3.62%

**Q.** With C=CCN1CCc2c(cc(O)c(O)c2Br)[C@@H](c2ccccc2)C1 as the molecule, how does the “activity change, negative = inhibition” value read?
**A.** -13.3%

**Q.** Which “activity change, negative = inhibition” value does the source give for NS(=O)(=O)c1cc2c(cc1Cl)NC(C1CC3C=CC1C3)NS2(=O)=O (stereo not given) here?
**A.** -7.84%

**Q.** For Cc1nc2n(c(=O)c1CCN1CCC(c3noc4cc(F)ccc34)CC1)CCCC2O (stereo not given), which “activity change, negative = inhibition” value is on record?
**A.** 1.03%

**Q.** Which “activity change, negative = inhibition” value does the source give for CC(C)(C)c1onc(OCP(=O)(O)O)c1CC(N)C(=O)O (stereo not given) here?
**A.** -8.79%

**Q.** For C=CCN1CCc2cc(O)c(O)cc2C(c2ccccc2)C1 (stereo not given), which “activity change, negative = inhibition” value is on record?
**A.** -11%

molecular target: Aldehyde dehydrogenase, mitochondrial (Homo sapiens) (UniProt P05091); assay: qHTS for Inhibitors of the Aldehyde Dehydrogenase Family (ALDH2) Primary screen (AID 2061308); conditions: ALDH2 enzyme inhibition qHTS, 1536-well; series mostly up to 56 µM; activity change, negative = inhibition: at the top concentration;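 further: plate controls were vehicle for no effect and reference inhibitor for full effect; nearly all actives have a fitted effect of over 55% in size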

**Q.** With COc1cc(N2CCC(N3CCN(C)CC3)CC2)ccc1Nc1ncc(Cl)c(Nc2ccccc2S(=O)(=O)C(C)C)n1 as the molecule, how does the “activity change, negative = inhibition” value read?
**A.** 2.14%

**Q.** For O=C(CCCCCCC(=O)Nc1ccc([C@H]2O[C@@H](CSc3nc(-c4ccccc4)c(-c4ccccc4)o3)C[C@@H](c3ccc(CO)cc3)O2)cc1)NO, which “activity change, negative = inhibition” value is on record?
**A.** -17.4%

**Q.** Which “activity change, negative = inhibition” value does the source give for COc1ccc(-c2cc3nccn3c(Nc3ncccc3C(N)=O)n2)cc1OC here?
**A.** -11.2%

**Q.** Which “activity change, negative = inhibition” value does the source give for CC(C)n1nc(-c2cc3cc(O)ccc3[nH]2)c2c(N)ncnc21 here?
**A.** -13.1%

**Q.** Which “activity change, negative = inhibition” value does the source give for Cc1nc(N)sc1-c1ccnc(Nc2ccc(N3CCOCC3)cc2)n1 here?
**A.** 0.143%

**Q.** With COc1cc(N2CCC(O)CC2)ccc1Nc1cc(Nc2ccccc2S(=O)(=O)C(C)C)c2cc[nH]c2n1 as the molecule, how does the “activity change, negative = inhibition” value read?
**A.** -11.7%

test system: not listed separately; assay: BET inhibitor-based combinations targeting novel dependencies in MECOM-rearranged (r) AML: SET-2 cell line (AID 2202231); conditions: SET-2 AML cells viability, CellTiter-Glo luminescence, 48 h; viability: active compounds read low, concentration not given here; further: nearly all actives have a fitted effect of over 35% in size; further: potency means the concentration at half of the fitted maximal effect;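 on viability: plate controls were DMSO treated cells for no effect and wells without cells for full effect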
How it was run: (§1)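 AML cell lines seeded at 500 cells/well, treated with 11-point dose curves for 48 h. Viability by CellTiter-Glo luminescence, normalised to DMSO and empty wells; activity expressed as AUC and per-cell-line Z-transformed AUC.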

**Q.** For CC(=O)N(O)CCCCCNC(=O)CCC(=O)N(O)CCCCCNC(=O)CCC(=O)N(O)CCCCCN, which Potency is on record?
**A.** 20.9 µM (active)

**Q.** Which viability does the source give for O=C(NCC1CCCCN1)c1cc(OCC(F)(F)F)ccc1OCC(F)(F)F (stereo not given) here?
**A.** 112%

**Q.** With Clc1ccccc1CN1CCc2sccc2C1 as the molecule, how does the viability read?
**A.** 111%

**Q.** For O=C(CCCCCCC(=O)Nc1ccc([C@H]2O[C@@H](CSc3nc(-c4ccccc4)c(-c4ccccc4)o3)C[C@@H](c3ccc(CO)cc3)O2)cc1)NO, which viability is on record?
**A.** 106%

**Q.** With Cc1cc2c(C(C)C)c(O)c(O)c(C=O)c2c(O)c1-c1c(C)cc2c(C(C)C)c(O)c(O)c(C=O)c2c1O as the molecule, how does the Potency read?
**A.** 9.34 µM (active)

**Q.** With CC(C)n1nc(-c2cc3cc(O)ccc3[nH]2)c2c(N)ncnc21 as the molecule, how does the Potency read?
**A.** 2.09 µM (active)

**Q.** With Cc1nc(N)sc1-c1ccnc(Nc2ccc(N3CCOCC3)cc2)n1 as the molecule, how does the Potency read?
**A.** 5.25 µM (active)

**Q.** With Cc1coc2c1C(=O)C(=O)c1c-2ccc2c1CCCC2(C)C as the molecule, how does the viability read?
**A.** 97.6%

**Q.** With CCCOc1ccc2nc(NC(=O)OC)[nH]c2c1 as the molecule, how does the Potency read?
**A.** 0.525 µM (active)

test system: not listed separately; assay: BET inhibitor-based combinations targeting novel dependencies in MECOM-rearranged (r) AML: OCI-AML3 cell line (AID 2202232); conditions: CellTiter-Glo luminescence, 48 h; Potency: OCI-AML3 viability; series mostly up to 46 µM; viability (% of control): at the top concentration; further: nearly all actives have a fitted effect of over 35% in size; further: potency means the concentration at half of the fitted maximal effect;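 on viability (% of control): plate controls were DMSO vehicle wells for no effect and wells without cells for full effect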
How it was run: as §1

**Q.** With COc1cc(N2CCC(N3CCN(C)CC3)CC2)ccc1Nc1ncc(Cl)c(Nc2ccccc2S(=O)(=O)C(C)C)n1 as the molecule, how does the Potency read?
**A.** 2.63 µM (active)

**Q.** For CC(=O)N(O)CCCCCNC(=O)CCC(=O)N(O)CCCCCNC(=O)CCC(=O)N(O)CCCCCN, which Potency is on record?
**A.** 11.8 µM (active)

**Q.** Which Potency does the source give for CC(C)[C@H](C(=O)Nc1ccc(C(=O)NO)cc1)c1ccccc1 here?
**A.** 0.742 µM (active)

**Q.** For Clc1ccccc1CN1CCc2sccc2C1, which “viability (% of control)” value is on record?
**A.** 109%

**Q.** Which Potency does the source give for Cc1c(-c2ccc(O)cc2)n(Cc2ccc(OCCN3CCCCCC3)cc2)c2ccc(O)cc12 here?
**A.** 16.6 µM (active)

**Q.** Which Potency does the source give for Cc1cc2c(C(C)C)c(O)c(O)c(C=O)c2c(O)c1-c1c(C)cc2c(C(C)C)c(O)c(O)c(C=O)c2c1O here?
**A.** 9.34 µM (active)

**Q.** Which Potency does the source give for CC(C)n1nc(-c2cc3cc(O)ccc3[nH]2)c2c(N)ncnc21 here?
**A.** 1.86 µM (active)

**Q.** For Cc1nc(N)sc1-c1ccnc(Nc2ccc(N3CCOCC3)cc2)n1, which Potency is on record?
**A.** 11.8 µM (active)

**Q.** For COc1cc(N2CCC(O)CC2)ccc1Nc1cc(Nc2ccccc2S(=O)(=O)C(C)C)c2cc[nH]c2n1, which Potency is on record?
**A.** 18.6 µM (active)

**Q.** Which Potency does the source give for CCCOc1ccc2nc(NC(=O)OC)[nH]c2c1 here?
**A.** 0.332 µM (active)

test system: not listed separately; assay: BET inhibitor-based combinations targeting novel dependencies in MECOM-rearranged (r) AML: MV-4-11 cell line (AID 2202233); conditions: MV-4-11 AML viability, CellTiter-Glo luminescence, 48 h; series mostly up to 46 µM; viability, % of control: at the top concentration; further: nearly all actives have a fitted effect of over 45% in size; further: potency means the concentration at half of the fitted maximal effect;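 on viability, % of control: plate controls were DMSO for no effect and blank wells for full effect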
How it was run: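 Cells at 500/well were exposed for 48 hr to MIPE v5.0 drugs as 11-point dose curves. Viability was read by CellTiter-Glo luminescence and normalized to DMSO and empty-well controls. Activity was expressed as AUC and per-cell-line Z-AUC.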

**Q.** Which Potency does the source give for COc1cc(N2CCC(N3CCN(C)CC3)CC2)ccc1Nc1ncc(Cl)c(Nc2ccccc2S(=O)(=O)C(C)C)n1 here?
**A.** 0.468 µM (active)

**Q.** With CC(=O)N(O)CCCCCNC(=O)CCC(=O)N(O)CCCCCNC(=O)CCC(=O)N(O)CCCCCN as the molecule, how does the Potency read?
**A.** 11.8 µM (active)

**Q.** Which Potency does the source give for CC(C)[C@H](C(=O)Nc1ccc(C(=O)NO)cc1)c1ccccc1 here?
**A.** 0.372 µM (active)

**Q.** With O=C(NCC1CCCCN1)c1cc(OCC(F)(F)F)ccc1OCC(F)(F)F (stereo not given) as the molecule, how does the “viability, % of control” value read?
**A.** 106%

**Q.** With COc1ccc(-c2cc3nccn3c(Nc3ncccc3C(N)=O)n2)cc1OC as the molecule, how does the Potency read?
**A.** 0.372 µM (active)

**Q.** Which Potency does the source give for Cc1c(-c2ccc(O)cc2)n(Cc2ccc(OCCN3CCCCCC3)cc2)c2ccc(O)cc12 here?
**A.** 16.6 µM (active)

**Q.** With Cc1cc2c(C(C)C)c(O)c(O)c(C=O)c2c(O)c1-c1c(C)cc2c(C(C)C)c(O)c(O)c(C=O)c2c1O as the molecule, how does the Potency read?
**A.** 9.34 µM (active)

**Q.** With CC(C)n1nc(-c2cc3cc(O)ccc3[nH]2)c2c(N)ncnc21 as the molecule, how does the Potency read?
**A.** 0.417 µM (active)

**Q.** Which Potency does the source give for Cc1nc(N)sc1-c1ccnc(Nc2ccc(N3CCOCC3)cc2)n1 here?
**A.** 0.186 µM (active)

**Q.** For COc1cc(N2CCC(O)CC2)ccc1Nc1cc(Nc2ccccc2S(=O)(=O)C(C)C)c2cc[nH]c2n1, which Potency is on record?
**A.** 18.6 µM (active)

**Q.** For CCCOc1ccc2nc(NC(=O)OC)[nH]c2c1, which Potency is on record?
**A.** 0.372 µM (active)
